Measurements reported in the OligoGym collection.

Biological target: FAM194A
Assay: pooled miR-30 sensor sort-seq; sequence = guide strand
Details: shRNA
Further: reference of the scale not given here.

| Sequence | sensor-assay potency score (higher = more potent) |
| --- | --- |
| TACAATGTCATCAATTATCTGT | 0.418 |
| TAGAAATCTTGTCTTGTTCTAA | 0.351 |
| TTTATCAGACAAATCTTGGAGC | -0.442 |
| TTTTCTTTTGCCTTGAGTCTGT | 0.354 |
| TTCTCTAAGAGCTCATTCCTGA | -0.231 |
| TTGTCTTGTTCTAAGATGCGGA | -0.227 |

Biological target: FAM203A
Assay: as above
Details: shRNA

| Sequence | sensor-assay potency score (higher = more potent) |
| --- | --- |
| TGGACCACGCACCTGTCGGGGT | -1.1 |
| TAGCCGGGCGTGCACAGCGCGC | -1.89 |
| ATGGCTTCAACAAGCATCTTGC | -0.247 |
| TGCATCAGGTTCTCGCTGCTTG | -0.383 |
| AGGTCCAAGCAACCACTCGTGA | -1.79 |
| TGCAAGTCGACAGGCAGCCGTT | -1.26 |
| TTCAACAAGCATCTTGCGGATG | -0.806 |
| TCCAACTGCTCCTGCTCCCTGC | -0.834 |
| TGATGTCGGTGCTCGAAGCAGC | -0.572 |
| TTGCAGTGGTTTTCTGTCCAGT | -0.715 |
| TCTTGCGGATGTCTGCATCAGG | -1.13 |

Biological target: FAM22D
Assay: as above
Details: shRNA

| Sequence | sensor-assay potency score (higher = more potent) |
| --- | --- |
| TTGAAAGTAAACAGGTTCCTGG | -0.42 |
| TGGTCTCTGCTGGTCTCTGGGG | -1.54 |
| TTCCACAATGAGAAAAGCCAAG | -1.63 |
| TTCTCATAGACACTCCTGGGGT | -0.655 |
| TAAGACCCAGAGAGTGACCTGG | -0.135 |
| AAGTTAGACAGCACCAGAGGGC | -0.454 |
| TACTCCTGCACCACTTCTGGGG | -0.442 |
| TTAGACAGCACCAGAGGGCCGC | -0.28 |
| AATTCTTCCAGGAATTGGGGAT | -0.511 |
| TTGGTCTCTGCTCGCCGGTGGG | -1.33 |
| TTCGGTGTCAGGACTCTGGGGA | 0.265 |
| TGAGGAAGCACGAAAGCGCTTC | -0.41 |
| TAAGACCAAGGTCTGCGCCTGA | -0.117 |
| ATGAATGACGGCCTCCACCTTG | -1.02 |
| TGTTCTGTCACCAGAGGTGTGC | -0.395 |
| TTGGTGACGAAGTCTTTCTGGG | -0.0512 |
| TTTGAAAGTAAACAGGTTCCTG | -0.0805 |
| TCTCATAGACACTCCTGGGGTT | 0.0703 |

Biological target: FAM22F
Assay: as above
Details: shRNA

| Sequence | sensor-assay potency score (higher = more potent) |
| --- | --- |
| TTCTTGGACTTGCTGGCAGGAG | -0.948 |
| TTTCTGAGCAGATGGAGACTGA | -0.731 |
| AAGGACTTGAGTCCAACCTGGC | -0.389 |
| TGACAGGAGACTCTCCAGGGAG | -0.895 |
| TCTCTCGCTGCTTCTTGGCCAG | -0.748 |
